# Assay outcomes as filed in PubChem BioAssay.
# PDI inh: blocks human protein disulfide isomerase activity; P07237; PDI insulin aggregation turbidity, A650, 90 min; inhibition, % at 10 µM; 350,000 tested, 0.052% active;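 active = mean inhibition across replicates of 30% or more, whatever share of single replicates reach that level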
# CendR NRP1 mod: NRP-1/CendR interaction modulation. O14786. FAM-RPARPAR peptide binding to NRP-1, fluorescence polarization. inhibition, % at 25 µM. 360,000 tested, 0.85% active. AID 602438;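 active = inhibition or corrected inhibition above about 18%, plus a signal ratio from 0.5 to 1.5, limit read from the data, passing the limit was not always enough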
# ARNT-TACC3 inh: disrupts binding between human ARNT and TACC3; Q9Y6A5; AlphaScreen His-ARNT PAS-B/GST-TACC3 binding, luminescence; TACC3 fragment carries E629A point mutation; inhibition, % at 9.99 µM; 390,000 tested, 0.66% active; AID 623870;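 active = mean inhibition of replicates at least 50% and at least half of replicates each reaching 50%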;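 note: 0% = complete ARNT plus TACC3 wells and 100% = ARNT alone without TACC3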
# ALR H2O2 inh: inhibitors of human sulfhydryl oxidase ALR | P55789 | purified ALR, DTT oxidation, H2O2 HRP-luminol luminescence | inhibition, % (no concentration beside the values) | 290,000 tested, 3.8% active | AID 485317;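 active = mean replicate inhibition above about 79%, with every replicate also reaching it, limit read from the data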
# Target sequence (P55789 whole entry, looked up): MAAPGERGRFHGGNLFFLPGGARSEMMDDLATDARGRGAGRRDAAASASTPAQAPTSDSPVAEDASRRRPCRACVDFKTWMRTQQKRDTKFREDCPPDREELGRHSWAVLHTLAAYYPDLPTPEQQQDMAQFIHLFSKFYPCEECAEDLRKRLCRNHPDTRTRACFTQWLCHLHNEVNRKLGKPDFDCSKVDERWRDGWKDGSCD
# PglD inh: PglD (C. jejuni) enzyme inhibition | inhibition, % at 12.5 µM | purified PglD enzyme, DTNB colorimetric CoA detection | AID 602405 | 360,000 tested, 0.098% active; in the data active = inhibition above about 16%, passing the limit was not always enough
# ERp5 inh: ERp5 (human) disulfide isomerase inhibition; Q15084; ERp5 insulin aggregation, absorbance 650 nm, 90 min; inhibition, % at 9.99 µM; 350,000 tested, 0.05% active; AID 651711;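 active = mean replicate inhibition above about 25%, with every replicate also reaching it, limit read from the data, passing the limit was not always enough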
# * hit, by the source's call; . = not tested or not shown. Many of the other results were omitted from the sample, so hits are more common in it than they were.
SMILES,PDI inh,CendR NRP1 mod,ARNT-TACC3 inh,ALR H2O2 inh,PglD inh,ERp5 inh
CCc1ccc(/C=N/NC(=O)Cc2cccn2C)cc1,9.0,-11.9,3.7,96.1*,.,-1.3
COc1cccc(CNC(=O)CCC2CCCN(C(=O)C3=CC(=O)CC(C)(C)O3)C2)c1 (centres undefined),-4.6,37.6*,.,-5.3,7.9,-0.6
C[C@H]1CN([C@@H](C)CO)C(=O)c2c(c3ccccc3n2C)-c2ccccc2CO[C@H]1CN(C)Cc1cccnc1,.,.,15.5,.,-1.1,2.0
Cc1[nH]n(-c2ccccc2)c(=O)c1N=Nc1ccc2c(c1)OCO2,0.8,0.2,1.1,.,.,3.0
COc1cc(C2C=C(Nc3ccccc3)C(=O)N2c2ccccc2)ccc1O (centres undefined),-43.2,2.8,36.2,36.4,4.5,.
CO[C@@H]1CN(C)C(=O)c2ccc(NC(=O)C3CCC3)cc2OC[C@@H](C)N(C(=O)NC(C)C)C[C@H]1C,.,.,-2.4,.,4.6,1.0
O=C(C1=C[C@H](c2ccc(C(F)(F)F)cc2)C[C@H](OCCCCO)O1)N1CCCCCCC1,.,.,5.0,.,9.8,3.6
COc1ccc(N2CC(NC(=O)Nc3ccccc3)CC2=O)cc1 (centres undefined),-1.3,-4.3,2.6,-5.0,.,5.0
COc1ccc(NC(=S)Nc2cccc3cnccc23)cc1,-6.1,-11.6,15.0*,36.9,-0.5,.
CC(=O)Nc1ccc(SCC(=O)N(C)CC(=O)Nc2ccccc2Cl)cc1,5.6,4.3,-5.6,97.9*,1.6,-0.6
C[C@H]1CCCCO[C@H](CN(C)C(=O)C2CCCCC2)[C@@H](C)CN([C@@H](C)CO)C(=O)c2cc(NS(=O)(=O)c3ccc(Cl)cc3)ccc2O1,.,.,4.6,.,1.3,1.5
c1ccc(-c2cnc(CSc3ncnc4sccc34)o2)cc1,-6.1,-3.0,-1.2,4.1,5.0,.
Cc1csc(NC(=O)Nc2ccc(Cl)cc2)n1,-7.2,26.3*,0.7,0.8,1.6,.
Cc1nn(S(=O)(=O)c2ccc(Cl)cc2)c(C)c1Sc1ccc([N+](=O)[O-])cc1,-3.5,2.0,-4.3,0.0,-2.8,-2.0
O=c1[nH][nH]cc1C=Nc1cc(Cl)ccc1O,3.3,-1.5,49.0*,-11.1,.,-4.0
CC1CC(C)CN(CCCNC(=O)CN2C(=O)CSc3ccc(S(=O)(=O)N4CCOCC4)cc32)C1 (centres undefined),-0.6,18.8*,-4.3,-1.9,-2.1,4.3
O=C(C1CC1)N1CC[C@@H]2[C@H]1c1cc(C#Cc3ccccc3F)ccc1N[C@@H]2CO,.,.,2.0,.,0.9,.
O=C(c1cc(-c2cccnc2)nc2ccccc12)N1CCCc2ccccc21,0.9,6.0,9.9,94.7*,6.6,.
CC(C)c1ccc(NC2CCCN(C(=O)c3ccccc3-c3ncc[nH]3)C2)cc1 (centres undefined),8.4,4.9,14.6,87.5*,2.0,10.1
Oc1ccc(-c2nc3ccccc3s2)cc1,-5.2,-30.1,-19.4,90.4*,.,5.0
C[C@@H](O)C#Cc1ccc([C@@H]2[C@@H](CO)N3CCCCN(S(=O)(=O)Cc4ccccc4)C[C@H]23)cc1,.,.,-2.8,.,3.5,0.0
O=C(C[C@@H]1C[C@H]2c3cc(NC(=O)NC4CCCC4)ccc3O[C@H]2[C@H](CO)O1)NCc1ccc(Cl)cc1,.,.,0.5,.,-0.4,.
CCCC#Cc1ccc2c(c1)[C@@H]1[C@@H](CCN1S(=O)(=O)c1ccc(C)cc1)[C@@H](CO)N2C,.,.,3.9,.,-1.7,-3.6
C=C1CN(Cc2ccccc2)S(=O)(=O)c2ccccc21,-3.5,24.4*,-1.2,0.3,-7.1,0.8
COC(=O)[C@@H]1C[C@@]2(O)[C@H](O)[C@H](O)[C@H](O)C[C@H]2N1Cc1ccc(C(F)(F)F)cc1,0.4,26.6*,-3.3,13.6,8.9,7.6
COc1ccc(C(=O)O)cc1S(=O)(=O)N1CCCc2ccccc21,6.3,6.7,11.4*,.,-2.9,2.5
O=C1NC(=O)/C(=C/c2ccc(O)cc2)S1,1.4,1.0,-0.6,99.0*,.,-0.3
CCCc1sc(N)nc1-c1ccc(C)cc1,-3.5,17.2*,-23.7,77.9*,-5.0,.
